The values that follow come from PubChem BioAssay (NCI).

Compounds without any hit were thinned out: in the full panel of roughly 79,000, 15% have a hit. Unmarked numbers belong to inactive results. Active and inactive are the calls of the source. Cut-off read from the data, not from the text of the source: active = growth inhibition above about 70%; inactive = the rest.

A short description of the test: NCI Yeast Anticancer Drug Screen. Data for the sgs1 mgt1 strain (AID 161).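 Note: 0% = growth of cultures given vehicle only.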 The conditions noted are these: S. cerevisiae sgs1 mgt1 strain, at 50.0 µM, active compounds read high. The gist of the method: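 Percent growth inhibition was derived by comparing compound-exposed mutant yeast with vehicle-exposed cultures. The strain carries alterations in DNA damage repair.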
Take `CCCCCCCCCCCCCCOC(=O)C(N)Cc1ccc(O)cc1` (stereo not given): the growth inhibition is 97.9% (active). As to `CN(C)c1ccc(C(O)(Cc2cccc(C#N)c2)c2ccc(N(C)C)cc2)cc1`, the growth inhibition is 52.8%. In the case of `O=C(NNC(=O)c1cccc(C(=O)NNC(=O)c2ccc(Cl)c(Cl)c2)n1)c1ccc(Cl)c(Cl)c1` it was 52.7%; in that of `C=C1C(=O)O[C@H]2[C@H](OC(C)=O)[C@@H](C)CCC/C(C)=C/CC[C@@]3(C)O[C@@H]3C[C@@H]12`, 92.8% (active). In the case of `O=C(c1ccccc1)C1OC1c1ccccc1Cl` (stereo not given) it was -12.7%; in that of `[N-]=[N+]=Nc1ccc(SSCCC(=O)ON2C(=O)CCC2=O)cc1`, 98.3% (active); in that of `Cc1cc(N(CCC#N)CCC#N)ccc1/C(N=Nc1cccc([N+](=O)[O-])c1)=N/NC(=O)c1cc(Cl)ccc1O`, 66%. In the case of `CC(C)/C(Cl)=N\OC(=O)Nc1ccc(S(N)(=O)=O)cc1` it was 68%; in that of `CCCCCCCCCCCCCC(=O)OCC(O)CO` (stereo not given), -0.5%; in that of `O=C1C=CC(=O)N1C1CCCCC1`, 99.5% (active). Turning to `CCCCCCCCCCCC(=O)OCC1OC(n2cc(F)c(=O)[nH]c2=O)C(N)C(O)C1O` (stereo not given), the growth inhibition was 89.1% (active). Consider `CN(C)c1ccc(C2C=C(c3ccccc3)Oc3ccccc32)cc1` (stereo not given), for which the growth inhibition was 96.9% (active). The same measure for `CS(=O)(=O)OCCN(CCOS(C)(=O)=O)c1ccc(C=Nc2cccc(Cl)c2)cc1`: 88.8% (active); for `O=C1C(=O)N(c2cc(Cl)ccc2Cl)C(=O)C(=O)C1c1nc2ccccc2o1`: 36.8%; for `CC1=NC(=Cc2ccc(Cl)cc2)C(=O)N1n1c(-c2ccccc2)nc2ccccc2c1=O`: 86% (active). Take `C/C(=N/Nc1ccc([N+](=O)[O-])cc1[N+](=O)[O-])C1=CCC(C(C)(C)C)CC1` (stereo not given): the growth inhibition is -7.05%. For the compound `Cc1ccc(C)c(N2C(=O)C(=O)C(c3nc4ccccc4o3)/C(=N\NC(=O)c3ccccc3O)C2=O)c1` (stereo not given), the growth inhibition was 63%. The same measure for `O=C(/C=C/C=C/c1ccccc1)c1ccco1`: 91.7% (active). The same measure for `O=C1CCC(=O)c2c1c(O)c1ccncc1c2O`: 99.2% (active).

`CNC(=O)OC(C)CN1c2ccccc2Sc2ccc(Cl)cc21` (stereo not given): the growth inhibition is 90.9% (active). `c1coc(C2=Nc3cccc4cccc(c34)N2)c1`: the growth inhibition is 76.7% (active). In the case of `CCOC(=O)[C@]12CCC[C@@]1(O)NC(=O)c1cnccc12` it was 97.4% (active).

As for `Cc1cccc(C)c1N1C(=O)C2Nc3ccccc3SC2C1=O` (stereo not given), the growth inhibition was 98.4% (active).

As to `CCc1cccc(C(C)(C)C)c1NC(=S)N/C=C(\c1ccccc1)S(=O)Cc1ccccc1` (stereo not given), the growth inhibition was 68.2%. In the case of `CC(=O)Nc1ccc(-c2cnc3ccccc3c2)cc1` it was 4.25%. In the case of `OCC(CO)C1c2cccc3ccc4cccc1c4c23` it was 85.7% (active); in that of `O=C1CC(=S)NC(=S)N1`, -15%.

Take `Cc1c2ccnc(C(N)=O)c2c(C)c2c1[nH]c1ccccc12`: the growth inhibition was 38.6%. In the case of `CCC(=O)Sc1ccccc1C(=O)Nc1ccc(Cl)cc1` it was 52.4%. The same measure for `O=C(O)c1c(Cl)c(Cl)c(Cl)c(Cl)c1-c1c2cc(I)c(=O)c(I)c-2oc2c(I)c(O)c(I)cc12`: 91.6% (active); for `C=C/C=C/CC=C`: 6.6%; for `Cc1ccccc1N1CCN(c2c3c(nc4ccccc24)CCCCC3)CC1`: 97.2% (active). Take `N/N=C(\N)c1ccc2ccc3cccnc3c2n1`: the growth inhibition was 56.8%. In the case of `CCCCCC(CCCCC)C(=O)O` it was 72% (active). In the case of `O=Cc1cc(S(=O)(=O)c2ccc(O)c(C=O)c2)ccc1O` it was 98.8% (active). Take `Cc1ccc(C)c(N2C(=O)C(=O)C(c3nc4ccccc4o3)C(=O)C2=O)c1`: the growth inhibition was 96.3% (active).

As to `COC(=O)c1cc(C)c2sc3ccccc3c2c1C`, the growth inhibition was 75.2% (active).

For `O=C1NC(=O)N(c2ccc(Cl)c(Cl)c2)C1=O`, the growth inhibition was 41.5%.

As for `Clc1ccc2oc(N3CCCCC3)nc2c1`, the growth inhibition is 99% (active). The same measure for `Cc1ccc(N=NC(C(=O)c2ccccc2)C(=O)c2ccccc2)cc1`: 91.3% (active).
